The record followed here is PubChem BioAssay.

The source made the active and inactive calls.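 The calls were made as follows, unless noted: active = visually confirmed hit in the image check and inhibition above 20%; inconclusive = visually confirmed hit but inhibition not above 20%; inactive = no visual hit in the image check.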

The inhibition is the change of the read-out against control, counted positive when it falls.

Test [1] is described as follows: inhibitors of TNFa-induced NFkB p65 translocation, primary screen, imaging, HUVEC, MLSMR starter and 10KST1 sets (AID 438;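 active = inhibition above 20% together with a positive visual image hit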;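 also: compound added about 3h40 before a 20 min TNFalpha stimulation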;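 as to inhibition: signal is the nuclear over cytoplasmic p65 intensity ratio per well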). To be noted: HUVEC TNFa-induced p65 nuclear translocation; cell count: measured here: nuclei count (cytotoxicity indicator), at 2.08 µM; inhibition: at 2 µM, stronger effect = higher value, 0% TNFa-plus-vehicle, 100% no-TNFa wells.
Test [2] in a line: inhibitors of mutant huntingtin aggregation, primary screen, imaging, exon1htt(103Q)mCFP cells, high-content imaging (AID 483;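 active = visual image review flags a hit and inhibition of aggregation exceeds 20%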;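 also: compound exposure lasted 3 days before fixation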;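 as to nuclei count: percent of the per-plate median nuclei count of sample wells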). To be noted: exon1htt(103Q)mCFP cell line, aggregate imaging, at 2 µM; inhibition of aggregation: stronger effect = higher value; nuclei count: measured here: cell count, toxicity.
A short description of test [3]: inhibitors of E-selectin induction by TNFa, primary screen, imaging, HUVEC, immunofluorescence, MLSMR starter and 10KST1 sets (AID 487).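 As to inhibition: signal is fraction of cell area covered by stained E-selectin grains.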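 As to nuclei count: 100% = median nuclei count of all wells on the same plate.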 The following applies: HUVEC TNFalpha-induced E-selectin immunofluorescence imaging, at 2 µM; inhibition: stronger effect = higher value; nuclei count: measured here: cell number, toxicity.
Test [4] addresses Voltage-gated potassium channel subunit beta-2 (Rattus norvegicus) (UniProt P62483). The experiment in a line: KvBeta enzyme negative modulators, primary screen, biochemical, NADPH fluorescence (AID 622;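 active = fluorescence slope higher than the sample average by over 3 SD, cut at about -0.22 in these data, passing the limit was not always enough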;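 also: slope of raw intensity against log time taken from 70 to 1610 s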). To be noted: recombinant KvBeta, 4-cyanobenzaldehyde reduction, at 10 µM, stronger effect = higher value.
For test [5] the target is unchanged. The experiment in a line: KvBeta positive modulators, primary screen, biochemical, NADPH fluorescence (AID 623;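 active = NADPH fluorescence slope more negative than the mean of all samples by about 3 SD, 99.7% confidence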;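 also: fluorescence intensity change per second fitted from 20 to 320 s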). The following applies: Recombinant KvBeta, NADPH fluorescence decrease slope, 10 min; at 10 µM; stronger effect = lower value.
For test [6], the target named is Alpha-2C adrenergic receptor (Homo sapiens) (UniProt P18825). As to the kind of experiment: modulators of alpha2C/GIRK thallium flux, primary screen, cell-based, HEK293 alpha2C/GIRK1/2 (AID 624;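 active = fluorescence slope after compound addition differing from the mean of all screened samples at 99.7% confidence, in either direction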;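 also: slope of fluorescence ratio to pre-addition baseline per second over 15 to 24 s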). To be noted: thallium flux BTC fluorescence, at 10 µM, actives lie on both sides.
Test [7] is described as follows: inhibitors of Sendai virus-induced IRF3 signaling, primary screen, TLR/RLR signaling modifier project, cell-based, Sendai virus stimulus, luciferase, 10K MLSCN set (AID 602276;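 active = inhibition at or above 50% at 10 µM; inactive = inhibition below 50%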;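 also: firefly luciferase from ISG56 promoter only with Renilla not read in this screen; 0% = Sendai virus plus DMSO and 100% = medium plus DMSO without virus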). To be noted: HEK293 RL24 IRF3 luciferase reporter, at 10 µM, stronger effect = higher value.
Test [8] in a line: inhibitors of poly I:C-induced TLR3 signaling, primary screen, cell-based, poly I:C stimulus, luciferase, 10K MLSCN set (AID 602277;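 active = inhibition of the reporter signal at or above 50%; inactive = inhibition below 50%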). To be noted: HEK293-TLR3 RL24 IRF3 luciferase reporter, at 10 µM, stronger effect = higher value. In general terms: In a reporter assay the amount or activity of a reporter protein is the signal.

Alpha-2C adrenergic receptor (Homo sapiens), sequence (P18825 whole entry, looked up): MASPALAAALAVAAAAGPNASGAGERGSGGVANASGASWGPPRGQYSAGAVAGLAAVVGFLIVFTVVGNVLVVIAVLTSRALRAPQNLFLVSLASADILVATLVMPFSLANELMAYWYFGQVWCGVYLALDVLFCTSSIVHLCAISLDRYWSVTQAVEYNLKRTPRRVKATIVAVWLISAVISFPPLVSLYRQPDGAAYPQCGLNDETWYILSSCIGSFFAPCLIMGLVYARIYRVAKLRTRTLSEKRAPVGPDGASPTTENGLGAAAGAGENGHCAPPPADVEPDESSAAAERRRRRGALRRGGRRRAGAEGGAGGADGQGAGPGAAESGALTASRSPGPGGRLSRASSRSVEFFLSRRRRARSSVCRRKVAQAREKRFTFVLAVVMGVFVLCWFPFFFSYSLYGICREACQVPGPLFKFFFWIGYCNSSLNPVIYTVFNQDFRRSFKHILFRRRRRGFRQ
Voltage-gated potassium channel subunit beta-2 (Rattus norvegicus), sequence (P62483 whole entry, looked up): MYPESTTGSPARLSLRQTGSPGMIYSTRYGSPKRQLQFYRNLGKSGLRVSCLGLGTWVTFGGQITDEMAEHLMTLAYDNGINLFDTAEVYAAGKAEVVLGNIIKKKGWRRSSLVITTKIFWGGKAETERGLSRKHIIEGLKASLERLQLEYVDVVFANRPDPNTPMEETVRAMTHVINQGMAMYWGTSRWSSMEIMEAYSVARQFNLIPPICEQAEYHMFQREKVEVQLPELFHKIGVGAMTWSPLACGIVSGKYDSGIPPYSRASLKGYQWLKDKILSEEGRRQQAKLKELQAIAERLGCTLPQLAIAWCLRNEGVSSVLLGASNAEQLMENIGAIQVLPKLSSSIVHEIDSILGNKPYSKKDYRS

For the compound `Cc1ccc(NC(=O)CSc2nnc(-c3cnccn3)n2Cc2ccco2)cc1C`, the cell count in test [1] is 228. The inhibition in test [1] was -3.5% (inactive); in test [3], 35.1% (inactive); in test [7], 6.92% (inactive); in test [8], 17.3% (inactive). For the same compound, in test [2], the inhibition of aggregation was 4.6% (inactive). Besides, the nuclei count turned out to be 76.2% in test [2] and 65.4% in test [3]. Also, in test [4], the fluorescence slope is -0.418 (inactive). In test [5], the NADPH fluorescence slope was 3.1e-05 (inactive). The slope in test [6] is 0.00338 (inactive).
For the compound `CC(C)(C)n1nnnc1CN1CCC(NC(=O)NC2CCCCC2)CC1`, in test [1], the cell count came to 345. The inhibition is -18.5% (inactive) in test [1], -45.9% (inactive) in test [3], 11% (inactive) in test [7] and 18.5% (inactive) in test [8]. Moreover, the inhibition of aggregation in test [2] was 10.8% (inactive). Also, the nuclei count in test [2] was determined as 93%; in test [3] it was 115%. Further, in test [4], the fluorescence slope was -0.324 (inactive). For the same compound, in test [5], the NADPH fluorescence slope was 9.8e-06 (inactive). Further, the slope in test [6] is 0.00372 (inactive).
Take `O=S(=O)(Nc1ccc(Cc2ccncc2)cc1)N1CCCC1`: in test [1], the cell count stood at 848. In addition, the inhibition was -3.6% (inactive) in test [1], -102% (inactive) in test [3], 1.91% (inactive) in test [7] and 2.2% (inactive) in test [8]. Also, the inhibition of aggregation in test [2] is -0.2% (inactive). For the same compound, the nuclei count in test [2] was 111%; in test [3], 130%. The fluorescence slope in test [4] was -0.52 (inactive). The NADPH fluorescence slope in test [5] is 1.2e-05 (inactive). In addition, in test [6], the slope is 0.00557 (inactive).
For the compound `CCCN1C2CCCC1CC(NC(=O)Nc1cccc(C(C)=O)c1)C2` (centres undefined), in test [1], the cell count was found to be 418. The inhibition was -10.3% (inactive) in test [1], -138% (inactive) in test [3], 23.1% (inactive) in test [7] and 37.8% (inactive) in test [8]. The inhibition of aggregation in test [2] was -17% (inactive). Besides, the figures for the nuclei count in test [2] and in test [3] were 97% and 180%, respectively. The fluorescence slope in test [4] is -0.637 (inactive). Also, in test [5], the NADPH fluorescence slope was 1.7e-05 (inactive). In addition, the slope in test [6] is 0.00567 (inactive).
In the case of `CCN(CC)S(=O)(=O)c1ccc(NC2c3ccccc3C(=O)N2CCN2CCOCC2)cc1` (centres undefined), in test [1], the cell count stood at 534. The inhibition in test [1] was -12.6% (inactive); in test [3] it was -147% (inactive); in test [7], 4.22% (inactive); in test [8] it was 10.7% (inactive). Also, in test [2], the inhibition of aggregation is 24.2% (inactive). The nuclei count in test [2] turned out to be 95.3%; in test [3], 128%. In addition, the fluorescence slope in test [4] was -0.611 (inactive). The NADPH fluorescence slope in test [5] was 1.3e-05 (inactive). The slope in test [6] is 0.00571 (inactive).
Take `COc1ccc(NC(=O)CSc2nc3c(c(=O)n2-c2ccc(F)cc2)SCC3)cc1`: the cell count in test [1] amounted to 596. Moreover, the inhibition was -5.8% (inactive) in test [1], -11.9% (inactive) in test [3], 17.1% (inactive) in test [7] and 26.3% (inactive) in test [8]. The inhibition of aggregation in test [2] is 20% (inactive). Further, the nuclei count came to 53.8% in test [2] and 91.5% in test [3]. Moreover, the fluorescence slope in test [4] is -0.541 (inactive). Besides, in test [5], the NADPH fluorescence slope was -1.7e-05 (inactive). In test [6], the slope is 0.00814 (inactive).
As to `CN(C)C(=O)N1CCN(C(=O)c2ccco2)CC1`, the cell count in test [1] stood at 827. In addition, the inhibition in test [1] was -15.9% (inactive); in test [3] it was -69.2% (inactive); in test [7], -4.34% (inactive); in test [8], 19.5% (inactive). Also, in test [2], the inhibition of aggregation is 17.6% (inactive). Further, the nuclei count in test [2] was found to be 99.6%; in test [3], 114%. Further, in test [4], the fluorescence slope is -0.601 (inactive). Besides, the NADPH fluorescence slope in test [5] is 5.7e-06 (inactive). For the same compound, the slope in test [6] is 0.00702 (inactive).
As for `CN1CCN(C(=O)c2ccc(CS(=O)(=O)c3c(Cl)cccc3Cl)o2)CC1`, the cell count in test [1] came to 652. Moreover, the inhibition was -0.5% (inactive) in test [1], -24.1% (inactive) in test [3], 16.8% (inactive) in test [7] and 24.4% (inactive) in test [8]. The inhibition of aggregation in test [2] was 11.9% (inactive). Also, the nuclei count in test [2] came out at 96.9%; in test [3], 137%. Further, in test [4], the fluorescence slope was -0.515 (inactive). Moreover, in test [5], the NADPH fluorescence slope is -2.9e-05 (inactive). The slope in test [6] is 0.00604 (inactive).
As for `N#CC1=C(N)Oc2cc(O)ccc2C1C1CCCCC1` (centres undefined), in test [1], the cell count was 527. The inhibition is 0.6% (inactive) in test [1], -33.8% (inactive) in test [3], 14.1% (inactive) in test [7] and 25.6% (inactive) in test [8]. Besides, the inhibition of aggregation in test [2] was 18.3% (inactive). For the same compound, the nuclei count in test [2] turned out to be 103%; in test [3] it was 85.8%. The fluorescence slope in test [4] was -0.443 (inactive). In test [5], the NADPH fluorescence slope is 1.3e-05 (inactive). Further, the slope in test [6] is 0.00336 (inactive).
`O=C(CSc1ncc(-c2ccc(F)cc2)[nH]1)N1CCCCC1`: the cell count in test [1] is 425. Also, the inhibition was 0% (inactive) in test [1], -25.6% (inactive) in test [3], -13% (inactive) in test [7] and -71.4% (inactive) in test [8]. Moreover, the inhibition of aggregation in test [2] is -11% (inactive). For the same compound, the figures for the nuclei count in test [2] and in test [3] were 78.3% and 106%, respectively. Also, the fluorescence slope in test [4] is -0.331 (inactive). Further, the NADPH fluorescence slope in test [5] was -5.1e-05 (inactive). The slope in test [6] is 0.00631 (inactive).
In the case of `O=S(=O)(NC1CCCC1)c1ccc(S(=O)(=O)N2CCc3ccccc32)cc1`, the cell count in test [1] came out at 395. The inhibition in test [1] was 0% (inactive); in test [3], -13.9% (inactive); in test [7], 5.42% (inactive); in test [8] it was -11.7% (inactive). In test [2], the inhibition of aggregation was 8.6% (inactive). The nuclei count in test [2] was found to be 102%; in test [3], 97.5%. Besides, the fluorescence slope in test [4] was -0.589 (inactive). The NADPH fluorescence slope in test [5] is -1.9e-05 (inactive). Moreover, in test [6], the slope is 0.00513 (inactive).
For the compound `O=C(c1cccc(C(=O)N2CCN(c3ccccc3)CC2)c1)N1CCN(c2ccccc2)CC1`, the cell count in test [1] is 667. The inhibition in test [1] was -2.6% (inactive); in test [3], -86.1% (inactive); in test [7] it was 4.89% (inactive); in test [8], -1.16% (inactive). In test [2], the inhibition of aggregation was 1.8% (inactive). The nuclei count was 98.6% in test [2] and 112% in test [3]. Further, the fluorescence slope in test [4] was -0.456 (inactive). Besides, the NADPH fluorescence slope in test [5] was 3e-05 (inactive). Besides, in test [6], the slope is 0.00517 (inactive).
On to `COc1ccc(OC)c(NC(=O)CS(=O)(=O)Cc2nc(-c3ccccc3C)oc2C)c1`, for which, in test [1], the cell count is 676. Also, the inhibition was 1.1% (inactive) in test [1], -17.6% (inactive) in test [3], 7.59% (inactive) in test [7] and 31.4% (inactive) in test [8]. Moreover, in test [2], the inhibition of aggregation is -17.4% (inactive). Also, the nuclei count in test [2] turned out to be 97.7%; in test [3], 110%. In addition, in test [4], the fluorescence slope is -0.587 (inactive). In addition, the NADPH fluorescence slope in test [5] was -1.4e-06 (inactive). Further, the slope in test [6] is 0.00717 (inactive).
Take `CC(C)Cn1c(N)c(C(=O)NCc2cccs2)c2nc3ccccc3nc21`: in test [1], the cell count came out at 250. The inhibition in test [1] was -2.4% (inactive); in test [3], -1.8% (inactive); in test [7] it was 14.5% (inactive); in test [8], -0.686% (inactive). The inhibition of aggregation in test [2] is -3.1% (inactive). Further, the nuclei count in test [2] stood at 68.4%; in test [3] it was 97.2%. Also, the fluorescence slope in test [4] is -0.474 (inactive). Besides, the NADPH fluorescence slope in test [5] was 7.5e-06 (inactive). Moreover, the slope in test [6] is 0.00389 (inactive).
